Where “and” joins values, the source holds several entries; their conditions need not be identical. Equal entries are not always repeated. Results filed as inconclusive are left out. Where a call stands in place of a potency, no number is given. Calls of active or inactive are those of the source. Unless noted, calls follow the shape of the dose curve; as a rule, active = well fitted curve in the direction sought with a large enough effect; inconclusive = small, poorly fitted or top-dose-only effect, or another doubt; inactive = no such curve, though single readings can be large; an effect the other way counts as inactive or inconclusive.
Key:
[1] = Cell Viability - NIH 3T3 (AID 541); settings: NIH 3T3 cell viability, qHTS; activity change, negative = cytotoxicity: at 92.2 µM (top of the series);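 also: cells exposed to compound for 40 hours; nearly all actives have a fitted effect of over 25% in size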
Outline: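 AC50 values reflect concentration-dependent loss of intracellular ATP in NIH 3T3 cells after 40 hr treatment in complete culture medium, quantified by luciferase-based luminescence.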

[2] = Cell Viability - LYMP1-003 - Assay at 40 hr (AID 964); also: nearly all actives have a fitted effect of over 60% in size
Outline: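 This qHTS cytotoxicity screen treats human lymphoblastoid cells (LYMP1-003) with compounds for 40 hr and quantifies cellular ATP via luciferase luminescence.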

[3] = Cell Viability - LYMP2-005 (AID 967)
Outline: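 Human lymphoblastoid LYMP2-005 cells, 2,500 per well in complete medium, rested 5 h at 37C then compound-treated 24 h at 37C. Intracellular ATP read by CellTiter-Glo luminescence after 30 min at room temperature; AC50 from Hill-equation fits of concentration-response data.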

[4] = Cell Viability - LYMP2-011 (AID 969); also: nearly all actives have a fitted effect of over 60% in size
Outline: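 Acute toxicity is scored as a concentration-dependent drop in intracellular ATP of a human lymphoblastoid line after 24 hr treatment. Values are AC50s modeled with the Hill equation.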

[5] = Cell Viability - LYMP2-013 (AID 970); also: nearly all actives have a fitted effect of over 55% in size
Outline: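 Acute toxicity was measured in human lymphoblastoid cells (2500/well) exposed to compound titrations for 24 hr, with ATP luminescence (CellTiter-Glo) as read-out and AC50 fitted by Hill equation.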

[6] = Cell Viability - LYMP2-017 (AID 972); also: nearly all actives have a fitted effect of over 55% in size
Outline: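 Steps: plate 2500 lymphoblastoid cells per well; incubate 5 hr at 37 C; add compound across a concentration series and incubate 24 hr at 37 C; add CellTiter-Glo and read luminescence after 30 min at room temperature; fit Hill curves for AC50.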

[7] = Cell Viability - LYMP2-019 (AID 973); also: nearly all actives have a fitted effect of over 55% in size
Outline: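 Cells plated at 2500/well and allowed 5 hr at 37 C before compound addition. After 24 hr incubation, CellTiter-Glo reagent was added, plates sat 30 min at room temperature, and luminescence was recorded.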

[8] = Cell Viability - LYMP2-021 (AID 974);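 also: compound exposure lasts 24 hours at 37 °C; nearly all actives have a fitted effect of over 55% in size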
Outline: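 Concentration-response cytotoxicity in a human lymphoblastoid line: 24 hr treatment at 37 C in complete culture medium, tetraoctylammonium bromide as positive control, luminescent ATP quantitation as viability measure.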

[9] = Cell Viability - LYMP2-023 (AID 975)
Outline: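 Concentration-dependent drop in intracellular ATP measures acute cytotoxicity in a human lymphoblastoid line treated for 24 hours in complete culture medium. AC50 values are taken from Hill-equation fits of qHTS data.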

[10] = Cell Viability - LYMP2-002 (AID 977)
Outline: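 Luminescent ATP readout (CellTiter-Glo, 30 min room temperature) after 24 h compound exposure at 37 C of a human lymphoblastoid line, 2500 cells/well. AC50 values derived by standard Hill fitting of qHTS concentration-response data.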

[11] = Cell Viability - LYMP2-016 (AID 984); also: nearly all actives have a fitted effect of over 55% in size
Outline: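 Human lymphoblastoid LYMP2-016 cells, 2500 per well, treated with compounds for 24 h at 37 C. Viability read as intracellular ATP by CellTiter-Glo luminescence after 30 min at room temperature; AC50 from Hill fits of concentration-response.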

[12] = Cell Viability - LYMP2-018 (AID 985);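 also: compound exposure lasted 24 hr at 37 °C; nearly all actives have a fitted effect of over 50% in size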
Outline: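 Acute cytotoxicity is scored as a concentration-dependent drop in intracellular ATP after 24 hr exposure of the lymphoblastoid line in complete culture medium, measured by luciferase luminescence. Potency is expressed as AC50 from Hill modelling.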

[13] = Cell Viability - LYMP2-020 (AID 986); also: nearly all actives have a fitted effect of over 55% in size
Outline: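 Acute cytotoxicity in a human lymphoblastoid line is scored as a concentration-dependent fall in cellular ATP after 24 hr at 37 C in complete medium. The positive control is tetraoctylammonium bromide, and potency is given as Hill-fit AC50.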

[14] = Cell Viability - LYMP2-022 (AID 987); also: nearly all actives have a fitted effect of over 55% in size
Outline: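 Acute toxicity in a human lymphoblastoid line is scored as decreased intracellular ATP after 24 hr compound treatment at 37 C. ATP is measured by CellTiter-Glo luminescence; curves are fitted with the Hill equation to give AC50.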

[15] = qHTS assay for small molecule antagonists of retinoid X receptor alpha signaling (AID 588546; active = well fitted inhibition curve with a large enough effect in the signal ratio, with a control signal flat, not every such curve was filed as active; the % refers to the signal ratio;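 also: cells stimulated with 9-cis-retinoic acid as agonist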); settings: HEK293T RXRa-UAS-bla, beta-lactamase ratio, antagonist mode; measured here: W530 green channel, cytotoxicity proxy
Outline: (§1)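 Beta-lactamase reporter inhibition, read as CCF4 fluorescence ratio (ex 405, em 460/530 nm) after 2 h at RT. HEK293T UAS-bla cells, 2500/well, were stimulated with 9-cis-RA at 500 or 100 nM final alongside test compound for 18 h at 37 C.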

[16] = biological target: Retinoic acid receptor RXR-alpha (Homo sapiens) (UniProt P19793); test: as above; settings: HEK293T RXRa-UAS-bla, beta-lactamase ratio, antagonist mode
Outline: as §1

[17] = biological target: Thyroid hormone receptor beta (Homo sapiens) (UniProt P10828); test: qHTS assay for small molecule antagonists of thyroid hormone receptor beta signaling (AID 588547; active = well fitted inhibition curve with a large enough effect in the signal ratio, with a control signal flat, not every such curve was filed as active; the % refers to the signal ratio;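 also: cells stimulated with 0.4 nM T3 agonist during compound exposure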); settings: TR-UAS-bla HEK293, beta-lactamase ratio, antagonist mode, 18 h
Outline: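 TR-UAS-bla GripTite HEK293 cells in 2% charcoal/dextran FBS medium were preincubated 4 h at 37 C, given compound (0.59 nM to 92 uM) plus 0.4 nM T3 (final) for 18 h, then CCF4 for 2 h at RT; Hill fit gave IC50.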

[18] = qHTS assay for small molecule disruptors of the mitochondrial membrane potential - 1 hr assay (AID 651754; calls by dose curve; also: nearly all actives have a fitted effect of over 35% in size)
Outline: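 Steps: seed HepG2 cells and let attach overnight; pin-transfer compound or vehicle; incubate 1 hr at 37C; add Mito-MPS dye for 30 min; read two-channel fluorescence for monomer and aggregate forms.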

[19] = qHTS assay for small molecule disruptors of the mitochondrial membrane potential - 5 hr assay (AID 651755; calls by dose curve; also: nearly all actives have a fitted effect of over 40% in size)
Outline: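 HepG2 cells, attached overnight at 37C, were exposed to compound or DMSO for 5 hr at 37C, 5% CO2. Mito-MPS dye was then added for 30 min, and fluorescence read at 490/535 nm (monomers) and 540/590 nm (aggregates).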

[20] = qHTS assay for environmental chemicals that activate the Aryl hydrocarbon Receptor (AhR) signaling pathway (AID 651777); settings: 1A2-DRE human hepatoma cells, luciferase, 24 h; activation: stronger effect = higher value; also: nearly all actives have a fitted effect of over 15% in size
Outline: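 Measured luciferase activity, read 30 min after One-Glo addition at room temperature, from human hepatoma cells bearing a dioxin response element–CYP1A2 promoter reporter and exposed to compound for 24 hr at 37 C.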

Sequence of Retinoic acid receptor RXR-alpha (Homo sapiens) (P19793 whole entry, looked up): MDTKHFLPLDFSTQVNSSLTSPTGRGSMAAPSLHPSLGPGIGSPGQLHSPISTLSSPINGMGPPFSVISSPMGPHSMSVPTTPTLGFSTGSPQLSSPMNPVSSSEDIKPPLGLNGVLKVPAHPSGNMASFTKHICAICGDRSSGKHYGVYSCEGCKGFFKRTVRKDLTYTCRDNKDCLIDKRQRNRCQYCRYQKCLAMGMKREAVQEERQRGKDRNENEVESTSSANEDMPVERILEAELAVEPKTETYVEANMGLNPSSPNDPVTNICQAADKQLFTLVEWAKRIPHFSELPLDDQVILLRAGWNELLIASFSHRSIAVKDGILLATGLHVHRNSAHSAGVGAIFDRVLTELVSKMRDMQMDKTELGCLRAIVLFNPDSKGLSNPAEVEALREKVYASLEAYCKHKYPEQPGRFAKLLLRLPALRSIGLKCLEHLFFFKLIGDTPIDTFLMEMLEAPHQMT
Sequence of Thyroid hormone receptor beta (Homo sapiens) (P10828 whole entry, looked up): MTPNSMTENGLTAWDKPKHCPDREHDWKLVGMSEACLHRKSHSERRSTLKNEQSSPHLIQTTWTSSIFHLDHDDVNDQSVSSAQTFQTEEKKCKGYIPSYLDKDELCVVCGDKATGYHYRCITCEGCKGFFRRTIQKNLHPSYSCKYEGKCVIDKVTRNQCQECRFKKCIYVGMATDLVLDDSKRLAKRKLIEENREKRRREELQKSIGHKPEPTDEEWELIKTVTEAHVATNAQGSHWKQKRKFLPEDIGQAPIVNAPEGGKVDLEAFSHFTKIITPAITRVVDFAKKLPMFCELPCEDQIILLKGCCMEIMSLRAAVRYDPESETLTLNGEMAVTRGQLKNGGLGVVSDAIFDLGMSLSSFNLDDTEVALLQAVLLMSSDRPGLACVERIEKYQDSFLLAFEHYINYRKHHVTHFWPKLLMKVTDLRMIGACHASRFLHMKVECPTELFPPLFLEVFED

| SMILES | activity change, negative = cytotoxicity [1] | Potency [2] | Potency [3] | Potency [4] | Potency [5] | Potency [6] | Potency [7] | Potency [8] | Potency [9] | Potency [10] | Potency [11] | Potency [12] | Potency [13] | Potency [14] | max response [15] | max response [16] | activity change % (negative = inhibition) [17] | Potency [18] | Potency [19] | activation [20] |
| --- | --- | --- | --- | --- | --- | --- | --- | --- | --- | --- | --- | --- | --- | --- | --- | --- | --- | --- | --- | --- |
| Clc1nc(Cl)nc(Cl)n1 | -8.17% (inactive) | inactive | inactive | inactive | inactive | inactive | inactive | inactive | inactive | inactive | inactive | inactive | inactive | inactive | -2.29% and -4.83% | 12.3% (inactive) and -0.616% (inactive) | -1.04% (inactive) | inactive | inactive | 1.36% (inactive) and 0.55% (inactive) |
| ClC(Cl)=C(Cl)C(Cl)=C(Cl)Cl | -27.5% (inactive) | inactive | inactive | inactive | inactive | – | inactive | – | inactive | inactive | – | inactive | – | – | -3.71% and -13.6% | -0.928% (inactive) and 1.51% (inactive) | -2.4% (inactive) | inactive | inactive | -0.54% (inactive) and -2.12% (inactive) |
| Oc1ccc(Cl)cc1Cl | -8.01% (inactive) | inactive | inactive | inactive | inactive | inactive | inactive | inactive | inactive | inactive | inactive | inactive | inactive | inactive | -7.11% and -14.1% | -2.36% (inactive) and -1.51% (inactive) | 16.9% (inactive) and -6.49% (inactive) | inactive | inactive | 0.13% (inactive) and 0.875% (inactive) |
| CCC[CH2][Sn]([Cl])([Cl])[Cl] | -25.6% (inactive) | inactive | inactive | inactive | inactive | inactive | inactive | inactive | inactive | inactive | inactive | inactive | inactive | inactive | -9.08% and -6.63% | -1.26% (inactive) and -2.57% (inactive) | 9.88% (inactive) | inactive | inactive | 0.348% (inactive) and 0.965% (inactive) |
| C=CC1CC=CCC1 (stereo not given) | 4.42% (inactive) | inactive | inactive | inactive | inactive | inactive | inactive | inactive | inactive | inactive | inactive | inactive | inactive | inactive | -1.79% and -13.7% | 12.3% (inactive) and -16.5% (inactive) | 13.7% (inactive) and -3.35% (inactive) | inactive | inactive | 0.186% (inactive) and 0.879% (inactive) |
| CCOc1ccc(N)cc1 | -11.8% (inactive) | inactive | inactive | inactive | inactive | inactive | inactive | inactive | inactive | inactive | inactive | inactive | inactive | inactive | -4.66% | -3.13% (inactive) | -6.64% (inactive) | inactive | inactive | 1.6% (inactive) |
| O=[N+]([O-])c1cccc2ccccc12 | 3.57% (inactive) | inactive | inactive | inactive | inactive | inactive | inactive | inactive | inactive | inactive | inactive | inactive | inactive | inactive | -1.12% and -4.23% | 5.1% (inactive) and -1.16% (inactive) | 7.72% (inactive) and 4.17% (inactive) | inactive | inactive | 0.626% (inactive) and 5.73% (inactive) |
| Nc1ccc(Br)cc1 | -14.1% (inactive) | inactive | inactive | inactive | inactive | inactive | inactive | inactive | inactive | inactive | inactive | inactive | inactive | inactive | 3.4% | 15.2% (inactive) | -8.18% (inactive) | inactive | inactive | 0.717% (inactive) |
